Measurements from paper PMC7826789 (International Journal of Molecular Sciences, 2021).

What was measured:
Settings in all cases: Compound Concentration (nM):1000
[1] = system: STK33
[2] = system: STK35
[3] = system: STK36
[4] = system: STK39
[5] = system: SYK
[6] = system: SgK110
[7] = system: T1, TAK1
T1 construct: gene MAP3K7

[8] = system: TAOK1
[9] = system: TAOK2
[10] = system: TAOK3
[11] = system: TBK1
[12] = system: TEC
[13] = system: TESK1
[14] = system: TGFBR1
[15] = system: TGFBR2
[16] = system: TIE1
[17] = system: T2, TIE2
T2 construct: gene TEK

[18] = system: TLK1
[19] = system: TLK2
[20] = system: TNIK
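Note: KINOMEscan scanMAX binding as percent activity remaining versus control; lower means stronger binding.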

| SMILES | Percent Control [1] | Percent Control [2] | Percent Control [3] | Percent Control [4] | Percent Control [5] | Percent Control [6] | Percent Control [7] | Percent Control [8] | Percent Control [9] | Percent Control [10] | Percent Control [11] | Percent Control [12] | Percent Control [13] | Percent Control [14] | Percent Control [15] | Percent Control [16] | Percent Control [17] | Percent Control [18] | Percent Control [19] | Percent Control [20] |
| --- | --- | --- | --- | --- | --- | --- | --- | --- | --- | --- | --- | --- | --- | --- | --- | --- | --- | --- | --- | --- |
| C[C@@H](Oc1cc(-n2cnc3ccc(OC4CCN(C)CC4)cc32)sc1C(N)=O)c1ccccc1Cl [GSK579289A] | 100% | 82% | 76% | 83% | 100% | 100% | 38% | 75% | 96% | 79% | 67% | 99% | 72% | 100% | 100% | 52% | 69% | 81% | 77% | 75% |
| CCc1ccc(Oc2nccc(-c3c(-c4ccc(F)cc4)ncn3C3CCNCC3)n2)cc1 [SB-242719] | 92% | 100% | 82% | 81% | 85% | 100% | 96% | 82% | 93% | 95% | 65% | 100% | 99% | 96% | 100% | 100% | 100% | 91% | 100% | 66% |
| COc1ccccc1-c1cc(/C=C2\C(=O)Nc3ncc(Br)cc32)cc(Br)c1O [GW442130X] | 100% | 100% | 100% | 67% | 100% | 100% | 81% | 93% | 100% | 89% | 100% | 100% | 100% | 100% | 87% | 100% | 95% | 100% | 100% | 71% |
| CN(C)c1cc2c(Nc3ccc4c(cnn4Cc4ccccc4)c3)ncnc2cn1 [GW282974X] | 84% | 100% | 100% | 95% | 100% | 100% | 93% | 92% | 86% | 100% | 55% | 84% | 87% | 100% | 100% | 100% | 100% | 78% | 80% | 100% |
| O=C(Nc1n[nH]c2nc(-c3ccc(O)cc3)c(Br)cc12)C1CC1 [SB-725317] | 96% | 100% | 100% | 99% | 100% | 100% | 95% | 1% | 2.6% | 2.6% | 86% | 100% | 100% | 100% | 100% | 100% | 100% | 100% | 100% | 72% |
| CCS(=O)(=O)c1ccc(OC)c(Nc2ncc(-c3cccc(F)c3)o2)c1 [GW621970X] | 95% | 100% | 100% | 100% | 81% | 100% | 100% | 87% | 100% | 100% | 100% | 100% | 89% | 100% | 52% | 69% | 100% | 100% | 86% | 82% |
| NS(=O)(=O)c1ccc(N/N=C2\C(=O)Nc3ccc(C(=O)NCCc4c[nH]cn4)cc32)cc1 [GW300660X] | 67% | 100% | 100% | 100% | 100% | 100% | 18% | 75% | 93% | 86% | 72% | 100% | 100% | 100% | 100% | 100% | 100% | 100% | 100% | 100% |
| C/C(Nc1ccc(S(N)(=O)=O)cc1)=C1/C(=O)Nc2ccccc21 [GW335962X] | 92% | 95% | 98% | 64% | 94% | 100% | 70% | 81% | 92% | 94% | 75% | 100% | 100% | 88% | 100% | 100% | 100% | 94% | 65% | 18% |
| Cl.O=C(Nc1ccc(Oc2ccc3[nH]c(NC(=O)c4ccccc4)nc3c2)cc1)Nc1cc(C(F)(F)F)ccc1F [GW709042A] | 29% | 95% | 100% | 100% | 99% | 100% | 58% | 90% | 91% | 98% | 88% | 100% | 96% | 100% | 100% | 2.3% | 7.5% | 100% | 86% | 100% |
| COc1cc(C=NNc2ncnc3c2cnn3-c2ccccc2)ccc1O [GW513184X] | 100% | 80% | 82% | 100% | 38% | 100% | 59% | 100% | 100% | 95% | 95% | 90% | 100% | 79% | 100% | 74% | 65% | 100% | 100% | 84% |
